Consider 8 sequences from the supplement of paper PMC6555819.

Holding throughout (assay): PBM binding z-score (relative to random genomic background probes); higher = stronger binding; sequences stand for … in GC…GCGATTGACAGCGTAGAATGAAGG
Assay [1] deals with PPARg:RXRa DBDmut IVT, anti-RXR (DBD mutation: RXRa K156A/R161A, NR concentration 270 nM, RXRa partner concentration 90 nM). The gist of the method: (§1)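 Custom Agilent 4×180K protein-binding microarrays carried double-stranded probes. Their 34-nt variable regions held direct-repeat seeds, single-nucleotide variants, half-site ablations and random human genomic background sequences. Arrays were incubated 1 h with ligand-free nuclear receptor dimers in PBS pH 7.4, 2% milk, 0.02% Triton X-100, 1 mM DTT, 0.2 mg/mL BSA and 0.4 mg/ml salmon testes DNA. Antibodies against each partner (one per run) detected binding, and scanned fluorescence was regression-normalized. Binding z-scores use random background probes as reference.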

Assay [2] relates to PPARg:RXRa IVT, anti-PPARg (NR concentration 270 nM, RXRa partner concentration 90 nM). The gist of the method: as §1
Assay [3] relates to PPARg DBDmut:RXRa IVT, anti-PPARg (DBD mutation: PPARg1 K132A/R137A, NR concentration 270 nM, RXRa partner concentration 90 nM). The gist of the method:
as §1

Assay [4] relates to PPARg DBDmut IVT, anti-PPARg (DBD mutation: PPARg1 K132A/R137A, NR concentration 270 nM). The gist of the method: as §1
In assay [5] the test system is PPARg homodimer (NR concentration 180 nM). The gist of the method: as §1
Assay [6] relates to PXR:RXRa (NR concentration 270 nM, RXRa partner concentration 90 nM). The gist of the method:
as §1

Assay [7] deals with PXR homodimer (NR concentration 270 nM). The gist of the method: as §1
In assay [8] the test system is RARa:RXR (NR concentration 270 nM, RXRa partner concentration 90 nM). The gist of the method: as §1
Assay [9] deals with RARa homodimer (NR concentration 270 nM). The gist of the method:
as §1

Assay [10] deals with RARb:RXRa (NR concentration 270 nM, RXRa partner concentration 90 nM). The gist of the method: as §1
Assay [11] deals with RARb homodimer (NR concentration 270 nM). The gist of the method:
as §1

Assay [12] deals with RARg:RXRa (NR concentration 270 nM, RXRa partner concentration 90 nM). The gist of the method:
as §1

Assay [13] has as its system RARg homodimer (NR concentration 270 nM). The gist of the method: as §1
Assay [14] deals with RXRa DBDmut IVT, anti-RXR (DBD mutation: RXRa K156A/R161A, NR concentration 90 nM). The gist of the method: as §1
The test system of assay [15] is RXRa homodimer (NR concentration 180 nM). The gist of the method: as §1
Assay [16] relates to THRa:RXRa (NR concentration 90 nM, RXRa partner concentration 90 nM). The gist of the method:
as §1

The subject of assay [17] is THRa homodimer (NR concentration 90 nM). The gist of the method:
as §1

Assay [18] concerns VDR homodimer (NR concentration 270 nM). The gist of the method: as §1

In the case of CCTGCTGGGCCATCAGGTCATTGATATCAACGTT, the PBM binding z-score in [1] was 1.27; in [2] it was 1.52; in assay [3], -0.402; in assay [4] it was -0.46; in assay [5] it was 0.175; in assay [6] it was 1.55. The PBM binding z-score in [7] is 0.128; in [8], 1.83; in [9], -0.97; in assay [10], 2.02; in assay [11] it was 2.51; in assay [12] it was 2.06. Besides, the PBM binding z-score in assay [13] was determined as 2.01; in assay [14], 0.287; in assay [15] it was 1.01; in [16] it was 3.19; in assay [17], 2.31; in assay [18], 1.01.
With ACTAGCAGGCCAAGTGTCACTCAAGATTAGTCCG, the PBM binding z-score in assay [1] was 1.36; in assay [2] it was 1.14; in [3] it was -0.753; in assay [4], -0.466; in [5] it was -0.0608; in assay [6], -0.239. For the same sequence, the PBM binding z-score in assay [7] was -0.525; in assay [8], 0.0332; in [9], -0.483; in assay [10] it was 0.887; in assay [11], 0.681; in [12], 0.433. Besides, the PBM binding z-score is 0.865 in [13]; 0.117 in [14]; 0.215 in [15]; 0.0959 in [16]; -0.248 in [17]; -0.143 in assay [18].
In the case of TCTCGGAGGACACGAAGGTCCGAGCTTTCCAGAG, the PBM binding z-score in assay [1] was 1.24; in assay [2], -0.478; in assay [3] it was -0.785; in assay [4], -1.37; in [5], -0.731; in assay [6], -0.253. In addition, the PBM binding z-score is -0.438 in [7]; -0.322 in assay [8]; -1.26 in assay [9]; 1.56 in assay [10]; 0.577 in assay [11]; 0.296 in assay [12]. The PBM binding z-score in assay [13] is 1.3; in assay [14] it was 0.546; in [15], -0.235; in assay [16] it was 1.26; in assay [17] it was -0.0585; in [18], -0.315.
ATCTCTAGGTAAAGGTTCAGTGAATCCCGAGGAT: the PBM binding z-score was 2.8 in assay [1]; 3.07 in [2]; 1.06 in assay [3]; 0.461 in assay [4]; 0.615 in [5]; 0.795 in [6]. The PBM binding z-score in [7] is 0.0698; in assay [8], 0.886; in [9], 0.514; in [10] it was 1.32; in [11], 1.24; in [12] it was 1.03. Besides, the PBM binding z-score in assay [13] worked out at 1.05; in [14], 0.869; in assay [15], 1.01; in assay [16], 1.1; in assay [17] it was 0.351; in assay [18], 1.99.
For GTACCAAGGTGAAAAGGTCGTTGATGAGTAGGCG, the PBM binding z-score in assay [1] was 1.77; in assay [2], 2.85; in assay [3] it was 0.246; in assay [4], -0.0504; in [5], 2.35; in [6], 2.73. Besides, the PBM binding z-score in assay [7] turned out to be 0.862; in assay [8] it was 3.71; in [9], 0.82; in [10], 3.35; in assay [11], 3.49; in assay [12] it was 4.66. Moreover, the PBM binding z-score in assay [13] came to 2.59; in assay [14], 0.369; in assay [15], 3.57; in assay [16], 2.58; in [17] it was 0.7; in assay [18], 1.7.
GCTCGGAGGACAAGGGCAGAGCTTTGTCCGTAGA: the PBM binding z-score in [1] is -0.664; in assay [2] it was -0.527; in assay [3], -1.1; in [4] it was -1.88; in [5], -0.96; in assay [6] it was -0.518. Further, the PBM binding z-score in [7] is -0.927; in [8], -0.516; in assay [9] it was -1.17; in assay [10], 1.4; in assay [11] it was 0.567; in assay [12], -0.153. For the same sequence, the PBM binding z-score in assay [13] is 0.628; in assay [14], -0.927; in [15], -0.428; in [16], 0.387; in [17], -0.399; in assay [18] it was -0.558.
On to CCAGACAGGTGAGAAGCTAACTCAGCCTCGATTA, for which the PBM binding z-score was 1.24 in assay [1]; 0.141 in assay [2]; -0.708 in assay [3]; -1.08 in assay [4]; 0.381 in [5]; -0.471 in assay [6]. Besides, the PBM binding z-score in assay [7] was -0.163; in assay [8], -0.265; in assay [9] it was 0.766; in assay [10], 0.227; in assay [11], 0.0853; in assay [12], -0.181. Also, the PBM binding z-score in assay [13] was 0.0316; in assay [14] it was -0.135; in assay [15] it was 0.129; in [16], 0.183; in assay [17] it was -0.194; in assay [18], -0.0982.
Take ACTCGGAGGACAAAGGTTAGAGCTACGCCAGTGA: the PBM binding z-score in [1] is 0.161; in assay [2] it was 1.72; in assay [3], -0.577; in assay [4], -0.0683; in assay [5], 1.1; in [6], 0.7. Besides, the PBM binding z-score in assay [7] was 0.168; in assay [8] it was 1.46; in assay [9], 0.397; in [10] it was 2.23; in assay [11], 1.89; in assay [12], 2.94. Besides, the PBM binding z-score in assay [13] is 1.93; in [14], 0.75; in [15] it was 1.7; in assay [16], 1.76; in [17], -0.114; in assay [18], 0.17.
